Inconclusive results are not listed. Calls of active or inactive are those of the source. How the source made its calls: active means hit-call score of the fitted dose curve at least 0.9, where 1 is the maximum; inconclusive means response in the unintended direction; inactive means score below 0.9.
Experiments:
[1] = TOX21_p53_BLA_p2_viability: Viability Assessment in the Tox21 HCT-116 p53 Agonism Beta-lactamase Assay, Phase 2 (AID 2283591);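 further: compound exposure lasted 16 h at 37 °C; actives lower the ATP signal meaning cytotoxicity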
Summary of the method: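 Cytotoxicity readout: CellTiter-Glo ATP luminescence, 30 min at room temperature, after the beta-lactamase read. Cells were HCT116 exposed 16 h at 37C to compounds pin-transferred at 217-fold dilution from DMSO stocks.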

[2] = target: Cellular tumor antigen p53 (Homo sapiens) (UniProt P04637); assay: TOX21_p53_BLA_p3_ratio: Tox21 HCT-116 p53 Agonism Beta-lactamase Assay, Ratio, Phase 3 (AID 2283596)
Summary of the method: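 HCT116 p53-bla cells (4000/well) given compound in DMSO (217-fold dilution) after 5 h, incubated 16 h at 37C. CCF4-AM substrate 2 h at room temperature; 460/530 nm emission ratio, gain fitted against DMSO.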

[3] = TOX21_p53_BLA_p4_viability: Viability Assessment in the Tox21 HCT-116 p53 Agonism Beta-lactamase Assay, Phase 4 (AID 2283597);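 further: hits lower the luminescence signal meaning cytotoxicity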
Summary of the method: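 HCT-116 p53-bla cells, 4000/well, dosed after 5 h attachment and incubated 16 h at 37 °C, 5% CO2. Viability from CellTiter-Glo ATP luminescence after 30 min at room temperature, taken after the beta-lactamase read; loss of signal indicates cytotoxicity.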

[4] = TOX21_p53_BLA_p3_viability: Viability Assessment in the Tox21 HCT-116 p53 Agonism Beta-lactamase Assay, Phase 3 (AID 2283593);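 further: cells exposed to compound for 16 h before reading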
Summary of the method: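 Cellular ATP was quantified by CellTiter-Glo luminescence, read after 30 min at room temperature. Beforehand, HCT116 cells (4000/well) received compound 5 h post-seeding, 217-fold diluted from DMSO, then incubated 16 h at 37C.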

[5] = TOX21_p53_BLA_p5_viability: Viability Assessment in the Tox21 HCT-116 p53 Agonism Beta-lactamase Assay, Phase 5 (AID 2283600)
Summary of the method: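 HCT-116 p53 beta-lactamase reporter cells, 4000/well, were exposed to compound (pin transfer, 217-fold dilution) for 16 hours at 37C. Cellular ATP was read by CellTiter-Glo luminescence after 30 min at room temperature.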

[6] = target: Cellular tumor antigen p53 (Homo sapiens) (UniProt P04637); assay: TOX21_p53_BLA_p4_ratio: Tox21 HCT-116 p53 Agonism Beta-lactamase Assay, Ratio, Phase 4 (AID 2283601)
Summary of the method: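 Signal is the blue/green (460nm/530nm) ratio of cleaved versus uncleaved CCF4-AM substrate, read after 2 h substrate loading. Cells were HCT116 carrying the p53-responsive beta-lactamase reporter, dosed 16 h at 37C, 5% CO2; CellTiter-Glo measured in parallel.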

[7] = target: Cellular tumor antigen p53 (Homo sapiens) (UniProt P04637); assay: TOX21_p53_BLA_p5_ratio: Tox21 HCT-116 p53 Agonism Beta-lactamase Assay, Ratio, Phase 5 (AID 2283599)
Summary of the method: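 Beta-lactamase reporter ratio (blue 460 nm over green 530 nm, 405 nm excitation) after 2 h CCF4-AM loading, in HCT-116 cells exposed 16 h at 37 C to compounds pinned at 217-fold dilution. Increases relative to DMSO baseline scored.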

Measured: outcome

Sequence of Cellular tumor antigen p53 (Homo sapiens) (P04637 whole entry, looked up): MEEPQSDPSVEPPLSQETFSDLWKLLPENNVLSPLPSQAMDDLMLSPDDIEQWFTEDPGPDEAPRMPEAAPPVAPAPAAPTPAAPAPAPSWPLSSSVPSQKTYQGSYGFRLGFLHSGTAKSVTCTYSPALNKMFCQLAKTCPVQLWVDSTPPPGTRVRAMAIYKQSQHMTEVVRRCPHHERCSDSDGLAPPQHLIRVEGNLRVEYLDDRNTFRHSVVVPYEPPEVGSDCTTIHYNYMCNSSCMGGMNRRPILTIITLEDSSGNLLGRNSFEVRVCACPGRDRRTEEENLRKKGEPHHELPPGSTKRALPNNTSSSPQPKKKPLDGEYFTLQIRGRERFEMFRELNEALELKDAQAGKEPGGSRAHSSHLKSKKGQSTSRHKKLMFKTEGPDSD

CCCCC(=O)Cl
inactive: [1] | [2] | [3]

O=C1NCN(c2ccccc2)C12CCN(CC1COc3ccccc3O1)CC2 (stereo not given)
inactive: [1] | [4] | [5] | [6]

CNC(=O)Oc1ccccc1C(C)C
inactive: [1] | [2] | [6]

CCCCCON=O
inactive: [1] | [2] | [7]

COc1cc(CC(C)N)cc2c1OCO2 (stereo not given)
inactive: [1] | [2] | [3] | [7] | [6]

O=C(CCCN1CCC(n2c(=O)[nH]c3ccccc32)CC1)c1ccc(F)cc1
inactive: [1] | [4] | [3] | [6]

C[C@H]1O[C@H](OC2[C@@H](O)[C@@H](O)C(O)[C@H](O)[C@H]2O)[C@@H](N)C[C@@H]1N=C(N)C(=O)O (stereo not given in full)
inactive: [1] | [4] | [7]

CC(C)CCCCCOC(=O)c1ccccc1C(=O)OCCCCCC(C)C
inactive: [1] | [4] | [3] | [6]

Nc1ccccc1Cl
inactive: [1] | [2] | [3]

CN(C)C(=O)Oc1cc(OC(=O)N(C)C)cc(C(O)CNC(C)(C)C)c1 (stereo not given)
inactive: [1] | [2] | [6]

CC(C)(C)C(=O)Cl
inactive: [1] | [2] | [7] | [5] | [6]

Source: PubChem BioAssay (EPA / NIEHS)
